{
  "source": "PubChem BioAssay AID1347120",
  "about": "(National Center for Advancing Translational Sciences (NCATS), 2019)",
  "note": "Among all 390,000 compounds or so, about 930 (0.24%) were called active. Another 5% or so got no clear call; they are omitted. This excerpt belongs to a sample that is enriched for actives. Unmarked numbers belong to inactive results. Calls come from the whole dose curve; as a rule, active = well fitted activation curve with a large enough effect; inconclusive = small, poorly fitted or top-dose-only effect; inactive = no such curve, though single readings can be large or run the other way. Potency is the fitted concentration of half-maximal effect.",
  "data": [
    {"experiment": "qHTS for Suppressors of FUS Proteinopathy: Primary screen using FUS-linked yeast assay; note: nearly all actives have a fitted effect of over 55% in size;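 for growth rescue (activation): plate controls were DMSO vehicle for no effect and reference control for full effect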", "conditions": "S. cerevisiae FUS-expressing, OD600, 24 h; Potency: growth rescue; series mostly up to 76.6 µM; growth rescue (activation): at the top concentration", "source_text": "Several widespread neurodegenerative diseases, including Alzheimer disease, Huntington disease, Frontotemporal Lobar Degeneration (FTLD) and Amyotrophic Lateral Sclerosis (ALS), share a common pathological feature, namely accumulation of specific protein aggregates in diseased tissue. These diseases which is associated with protein misfolding (proteinopathies) have become increasingly problematic as the population ages and life expectancies are extended. Most proteinopathies are currently incurable, a situation confounded by the fact that the basis of neurodegeneration is generally poorly understood. There exists urgent and significant need to find therapeutics that can inhibit the toxicity associated with protein aggregation. A novel approach to understand the underlying mechanisms of neurodegenerative diseases has recently emerged in which the disease conditions are modeled in the yeast (Saccharomyces cerevisiae), a tractable eukaryotic organism with conserved protein quality control mechanisms. Yeast offers quick and reliable genetic manipulations and can be easily tailored to high-throughput screening (HTS).\nFor this project, a yeast model of the FUS proteinopathies (a spectrum of neurodegenerative diseases that include ALS and a subtype of FTLD) was generated and employed. The cytoplasmic accumulation of the DNA/RNA-binding protein FUS (also known as TLS) is causative to both familial and sporadic forms of ALS and FTLD. This yeast model recapitulates neuronal pathology by showing severe cytotoxicity associated with cytoplasmic accumulation of FUS aggregates and a specific interaction between FUS and TDP-43, another ALS-associated protein. […] Specifically, the cellular accumulation of misfolded FUS that disrupts RNA homeostasis in both yeast and higher eukaryotes. This model was validated to be suitable for quantitative HTS (qHTS) use for finding genetic or chemical factors that restore growth. […] Identified compounds that inhibits FUS-yeast toxicity is flagged, re-acquired, and validated for further investigation and optimization.\nNIH Chemical Genomics Center [NCGC]\nNIH Molecular Libraries Probe Production Centers Network [MLPCN]\nAssay Submitter (PI): Frank Shewmaker PhD, Uniformed Services University of the Health Sciences\nCompound CP55940 was used as the positive control. Column 1 was treated with CP55940 titration from 92uM (final concentration, 1:2 dilution), while Column 2 was treated with top dose 92uM. Columns 3 and 4 were treated with DMSO only as negative control to assess background and noise signal.\nFour hundred fifty microliter of cultured yeast (in 20mL rich medium) provided by Dr. Shewmaker lab was incubated at 30C at 99% humidity for 3hr. The culture was then spun down at 4000rpm for 5min and the cell pellet was resuspended in 2mL of Sdmin Media + ALU(330) + 2.5% Raffinose. One hundred microliter of the suspension was added to 900uL of water and OD of the solution was obtained. Twenty mL of responding medium (provided by Shewmaker lab) + 2.5% raffinose was added to ensure cell density of 0.1; the solution was incubated overnight. Working cell solution (FUS-yeast in Sdmi + Sdmi + 1X ALU + 2% galactose media) was prepared (final OD at 0.005) and 3uL was dispensed in a 1536-well Aurora high based clear bottom assay plates. Controls and library compounds (at various final concentrations from 40uM to 0.32uM) were added using a 1536-well pin array using the Kalypsys pin-tool. The plates were then incubated for 24hrs in a cell-culture incubator (30C; 99% humidity). Absorbance at 600nm was then read using the PerkinElmer ViewLux plate reader.", "units": {"growth rescue (activation)": "%"}, "values": [
      {"smiles": "COc1cc(NC(=O)C2=CC(c3ccc(C)cc3)=NS(=O)(=O)N2C)cc(OC)c1OC", "growth rescue (activation)": -8.13},
      {"smiles": "Fc1ccc(Nc2nc(SCc3ccccc3Cl)nc3ccccc23)cc1", "growth rescue (activation)": -4.05},
      {"smiles": "CCOC(=O)c1c(NC(=O)c2ccc(S(=O)(=O)N(CC)CC)cc2)sc2c1CCCCC2", "growth rescue (activation)": -13.5},
      {"smiles": "O=C(c1ccc(C(F)(F)F)cc1)N1CCC(c2nc(-c3ccc(S(=O)(=O)N4CCCC4)cc3)no2)CC1", "growth rescue (activation)": 6.21},
      {"smiles": "Cc1cc(NC(=O)C2CCC(CNS(=O)(=O)c3ccc(Br)s3)CC2)ccc1Br", "note": "(stereo unspecified)", "growth rescue (activation)": -10.7},
      {"smiles": "Cc1ccc(-c2csc(C(C#N)=C(O)CN3CCN(C(=O)c4ccco4)CC3)n2)cc1", "Potency": "28.2 µM (active)"},
      {"smiles": "CCN(CC)S(=O)(=O)c1ccc2c(c1)N(CC(=O)NCC(C)c1ccccc1)C(=O)CO2", "note": "(stereo unspecified)", "growth rescue (activation)": 14.3},
      {"smiles": "CCOC(=O)N1CCC(NC(=O)c2cnn(-c3cccc(C)c3)c2C2CCN(C(=O)OC(C)(C)C)CC2)CC1", "growth rescue (activation)": 18.5},
      {"smiles": "Cc1ccc(Cl)cc1N(C)C(=O)Cn1nc(Cc2cccnc2)c2ccccc2c1=O", "growth rescue (activation)": 14.5},
      {"smiles": "CCc1cccc(NC(=O)c2cc(-c3ccccc3)n[nH]2)c1", "growth rescue (activation)": -10.8},
      {"smiles": "O=C(CSc1nccn1Cc1ccc(Cl)cc1)NCc1ccccc1", "growth rescue (activation)": 17.8},
      {"smiles": "CCc1ccc(S(=O)(=O)c2nnn3c2nc(NCc2ccccc2OC)c2cc(Cl)ccc23)cc1", "growth rescue (activation)": -7.06},
      {"smiles": "COc1ccc(OC)c(-n2nnc(-c3nc(-c4cc(OC)c(OC)c(OC)c4)no3)c2C)c1", "growth rescue (activation)": 18.3},
      {"smiles": "Cc1nn(C(C)C(=O)Nc2ccc(C(C)C)cc2)c(=O)c2c1sc1ccccc12", "note": "(stereo unspecified)", "growth rescue (activation)": -11.1},
      {"smiles": "CCOC(=O)C1CCCN(C(=O)c2ccc3c(c2)sc2nc(-c4ccc(CC)cc4)cn23)C1", "note": "(stereo unspecified)", "growth rescue (activation)": 19.2},
      {"smiles": "CCN(C(=O)COC(=O)CCOc1cccc(C)c1)c1c(N)n(Cc2ccccc2)c(=O)[nH]c1=O", "growth rescue (activation)": 8.57},
      {"smiles": "COC(=O)c1cc2occc2n1Cc1nc(-c2ccc(C)cc2)oc1C", "growth rescue (activation)": 17.4},
      {"smiles": "COC(=O)[C@]12C[C@H](CC(=O)NCC34CC5CC(CC(C5)C3)C4)C(=O)N(Cc3ccc(Cl)cc3Cl)C1=C[C@H](COCc1ccccc1)O[C@@H]2C", "growth rescue (activation)": 31.5},
      {"smiles": "COC(=O)[C@]12C[C@H](CC(=O)NCc3cccc4ccccc34)C(=O)N(CCc3ccc(OC)c(OC)c3)C1=C[C@H](C1CCCC1)O[C@@H]2C", "Potency": "12.6 µM (active)"},
      {"smiles": "Cc1cccc(-n2ncc(C(=O)N3CCc4ccccc4C3)c2C2CCN(C(=O)OC(C)(C)C)CC2)c1", "growth rescue (activation)": -8.68},
      {"smiles": "CCN(c1ncnc2c1cnn2-c1ccc(C)cc1)C1CCCCC1", "growth rescue (activation)": -6.13},
      {"smiles": "CC(=O)c1sc(N2C(=O)c3oc4ccccc4c(=O)c3C2c2ccc(C)cc2)nc1C", "note": "(stereo unspecified)", "growth rescue (activation)": 3.74},
      {"smiles": "CCC1CCCCN1C(=O)Cn1c(=O)n(CCCCCC(=O)NCc2ccccc2)c(=O)c2sccc21", "note": "(stereo unspecified)", "growth rescue (activation)": 6.98},
      {"smiles": "Cc1ccc(CNC(=O)CCC(=O)N2Cc3ccccc3Oc3ncccc32)cc1", "growth rescue (activation)": -4.72},
      {"smiles": "O=C(CNC(=O)OCc1ccccc1)Oc1cc2oc(=O)cc(-c3ccccc3)c2cc1Cl", "Potency": "12.6 µM (active)"},
      {"smiles": "CCCN1CCN(CCCNC(=O)c2cnn(-c3ccc(C)cc3)c2-n2cccc2)CC1", "growth rescue (activation)": 6.69},
      {"smiles": "Cc1ccc(CNC(=O)CSC2=Nc3ccccc3C3=NC(C)C(=O)N23)cc1", "note": "(stereo unspecified)", "growth rescue (activation)": 17.6},
      {"smiles": "COc1ccc2c(c1)Cc1sc(NC(=O)c3ccccc3Br)nc1-2", "Potency": "28.2 µM (active)"},
      {"smiles": "COc1ccc(C2=NN(C(=O)CSc3nc(=O)n4ccc(C)cc4n3)C(c3ccc(C)cc3)C2)cc1", "note": "(stereo unspecified)", "growth rescue (activation)": -24.8},
      {"smiles": "CSc1ncc(Cl)c(C(=O)Nc2ccc(S(=O)(=O)N3CCCC(C)C3)cc2)n1", "note": "(stereo unspecified)", "growth rescue (activation)": 2.88},
      {"smiles": "C#CCOCCOCCOCCNc1nc(N2CCOCC2)nc(N2CCN(C(=O)[C@H](Cc3ccc(O)cc3)n3cc(CCO)nn3)CC2)n1", "growth rescue (activation)": -3.33},
      {"smiles": "CCCNC(=O)C1CCN(c2nc3ccc(C)cc3[nH]2)CC1", "growth rescue (activation)": 4.98},
      {"smiles": "CCN1CCN(c2cc(C)c3cc(NC(=O)c4cc(Cl)ccc4OC)ccc3n2)CC1", "growth rescue (activation)": 10.2},
      {"smiles": "Cc1ccc(NC(=O)c2nc(S(=O)(=O)Cc3cccc(C)c3)ncc2Cl)cc1", "growth rescue (activation)": -17.7},
      {"smiles": "CSc1ccccc1NC(=O)CCS(=O)(=O)c1nc(-c2cccs2)cc(C(F)(F)F)n1", "growth rescue (activation)": -9.46},
      {"smiles": "CCOC(=O)N1CCN(S(=O)(=O)c2cc(Br)cc3c2N(C(=O)C2CC2)CC3)CC1", "growth rescue (activation)": 1.43},
      {"smiles": "COC(=O)[C@]12C[C@H](CC(=O)N3CCOCC3)C(=O)N(Cc3ccc(Cl)cc3Cl)C1=C[C@H](COCc1ccccc1)O[C@@H]2C", "growth rescue (activation)": 10.6},
      {"smiles": "Cc1ccc2[nH]c(=O)c(CN(CCCN(C)C)C(=O)Nc3cccc(Cl)c3)cc2c1", "growth rescue (activation)": 19.3},
      {"smiles": "CCOC(=O)N1CCN(C(=O)C[C@H]2C[C@@]3(C(=O)OC)C(=C[C@H](C(C)(C)C)O[C@@H]3C)N(Cc3ccc(Cl)cc3Cl)C2=O)CC1", "Potency": "6.31 µM (active)"},
      {"smiles": "Cc1oc2ccc(O)c(CN3CCCCC3)c2c1C(=O)Nc1cccc(C(F)(F)F)c1", "growth rescue (activation)": 24.9},
      {"smiles": "Cc1ccc(NC(=O)CSc2nc3c([nH]c4ccccc43)c(=O)n2-c2ccccc2)c(C)c1", "growth rescue (activation)": 13.6}
    ]}
  ]
}
